HepG2 viability = HepG2 cytotoxicity, counter-screen for TGF-b inhibitors; HepG2 CAGA-GFP viability, ATP luminescence, 18 h; Potency, µM (top dose mostly 46.1 µM), for the others: at the top dose activity change, negative = cytotoxicity, actives largely listed as cytotoxic; hit rate 0.76% among 410,000; AID 588856; also: potency is read from the fitted curve at half-maximal effect
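CellTiter-Glo luminescence gave cytotoxicity after 18 hours at 37 degrees C. The cells were HepG2 CAGA-GFP in 1% FBS DMEM, stimulated with 500 pg/mL TGF-beta after compound addition. %Activity was normalised to no-cell wells (complete cell-killing) and DMSO (no toxicity), and curves were fitted and classified.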
TDP1 cell CPT = DT40-hTDP1 cell growth loss with CPT. hit rate 12% among 420,000. chicken DT40 Tdp1-/-;hTDP1 cells + 20 nM CPT, ATP luminescence, 48 h. Potency, µM (series often up to 46.2 µM), without a hit: at the top dose activity change, negative = growth inhibition, hits mostly inhibitors; also: potency is read from the fitted curve at half-maximal effect; % is scaled to controls: 0 for no effect and ±100 for the full control effect; nearly all actives have a fitted effect of over 55% in size
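Chicken DT40 Tdp1-/- cells stably complemented with human TDP1 were seeded at 400 cells/well in medium containing 20 nM camptothecin, exposed to pin-transferred compounds, and grown at 37 °C for at least 48 hr. Viability was read as ATP luminescence.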
TGFb inhibitor = TGF-b pathway inhibition. HepG2 CAGA-GFP TGF-b/SMAD3 reporter, GFP fluorescence, 18 h; TGF-beta stimulated, 500 pg/mL final. Potency, µM (highest dose often 46.1 µM), for inactives: at the top dose activity, negative = inhibition, hits mostly inhibitors. hit rate 1.2% among 410,000. AID 588855; also: potency is read from the fitted curve at half-maximal effect; % is scaled to controls: 0 for no effect and ±100 for the full control effect; nearly all actives have a fitted effect of over 65% in size
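Inhibition of TGF-beta-driven CAGA-GFP reporter expression in HEPG2 cells is measured by cellular GFP fluorescence after 18 h stimulation with 500 pg/mL recombinant TGF-beta in 1% FBS medium at 37 degrees C.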
TDP1 block = blocks human tyrosyl-DNA phosphodiesterase 1. Q9NUW8. recombinant TDP1, AlphaScreen DNA substrate cleavage. Potency, µM (doses to about 130 µM), inactives show at the highest dose activity change, negative = inhibition, most hits filed as inhibitors. hit rate 0.28% among 350,000; also: potency is read from the fitted curve at half-maximal effect; % is scaled to controls: 0 for no effect and ±100 for the full control effect; nearly all actives have a fitted effect of over 40% in size
Target sequence (Q9NUW8 whole entry, looked up): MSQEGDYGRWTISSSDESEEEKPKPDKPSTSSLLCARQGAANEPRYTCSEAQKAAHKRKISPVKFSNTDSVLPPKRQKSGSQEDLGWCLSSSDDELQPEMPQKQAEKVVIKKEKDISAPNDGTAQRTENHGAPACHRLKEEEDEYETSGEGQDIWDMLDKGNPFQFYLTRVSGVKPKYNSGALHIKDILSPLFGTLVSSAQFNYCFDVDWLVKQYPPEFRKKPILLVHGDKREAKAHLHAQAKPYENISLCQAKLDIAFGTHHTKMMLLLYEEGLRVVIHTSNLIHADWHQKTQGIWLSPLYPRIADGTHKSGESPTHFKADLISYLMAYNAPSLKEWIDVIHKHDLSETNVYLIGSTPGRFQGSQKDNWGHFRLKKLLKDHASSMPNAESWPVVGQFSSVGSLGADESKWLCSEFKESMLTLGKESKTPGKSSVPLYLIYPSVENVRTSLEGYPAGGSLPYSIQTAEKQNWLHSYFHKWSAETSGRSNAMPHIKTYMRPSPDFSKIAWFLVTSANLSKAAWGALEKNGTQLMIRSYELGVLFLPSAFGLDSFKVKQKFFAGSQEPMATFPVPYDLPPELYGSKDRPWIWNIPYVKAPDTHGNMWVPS
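Tdp1 1 nM final; 15 min RT w/ cpd; substrate 15 nM, 5 min; beads 10 ug/ml, 10 min; AlphaScreen read. Neg ctrl: no enzyme.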
TDP1 cell noCPT = qHTS for Inhibitors of human tyrosyl-DNA phosphodiesterase 1 (TDP1): qHTS in cells in absence of CPT; DT40 Tdp1-/- hTDP1 cells, no CPT, ATP luminescence, 48 h; Potency, µM (top dose mostly 46.2 µM), without a hit: top-dose activity change, negative = growth inhibition, most hits filed as inhibitors; hit rate 15% among 420,000; also: potency is read from the fitted curve at half-maximal effect; % is scaled to controls: 0 for no effect and ±100 for the full control effect; nearly all actives have a fitted effect of over 55% in size
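Chicken DT40 Tdp1-/- cells stably complemented with human TDP1 were seeded at 400 cells/well with DMSO in place of 20 nM camptothecin. After compound pinning, cells grew at least 48 hr at 37 °C; viability read by CellTiter-Glo luminescence.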
IL-1B inflam inh = inflammasome signaling inhibition, IL-1 beta readout; THP-1 LPS/ATP IL-1B secretion, AlphaLISA, 16 h; hits give low values; activity change, % at 57.5 µM; hit rate 4.7% among 360,000; AID 743279; in the data active = activity change below about -50%; inconclusive = mostly about -30% to -49%; also: % is scaled to controls: 0 for no effect and ±100 for the full control effect
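THP-1 cells pretreated 1 hr with compounds (up to 57.5 uM final), then stimulated with LPS (250 ng/mL final) plus ATP (1.25 mM final); secreted IL-1B measured by AlphaLISA after 16 hr, decreased signal indicating inhibition.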
* marks the source's active call; other numbers are inactive results; [ ] = remark or other dose. In the library only some 18% were active in any assay of this set; here they are far more common. Unless noted, calls follow the shape of the dose curve; as a rule, active = well fitted curve in the direction sought with a large enough effect; inconclusive = small, poorly fitted or top-dose-only effect, or another doubt; inactive = no such curve, though single readings can be large; an effect the other way counts as inactive or inconclusive.

What do the screens show for `COc1cc2nc(NC(=O)c3ccc(S(=O)(=O)N4CCc5ccccc54)cc3)sc2cc1OC`?
HepG2 viability: -13%; TDP1 cell CPT: 21µM*; TGFb inhibitor: -14%; TDP1 block: 5%; TDP1 cell noCPT: 15µM*

What do the screens show for `CCc1ccc2ncc(S(=O)(=O)c3ccc(Cl)cc3)c(N3CCN(CC)CC3)c2c1`?
HepG2 viability: -10%; TDP1 cell CPT: inconclusive; TGFb inhibitor: 19%; TDP1 block: 2%; TDP1 cell noCPT: 16µM*

Results for COCCNC(=O)CN(c1ccc(C)cc1)S(=O)(=O)c1ccccc1 ?
HepG2 viability: 0%; TDP1 cell CPT: 10%; TGFb inhibitor: -20%; TDP1 block: 3%; TDP1 cell noCPT: -14%; IL-1B inflam inh: 4

Results for CCN(CC)CCOC(=O)c1ccc(NC(=O)c2cc3c(s2)-c2ccccc2OC3)cc1 ?
HepG2 viability: 10µM*; TGFb inhibitor: 11µM*; TDP1 block: -8%

Results for CCOC(=O)C1(CCCc2ccccc2)CCN(S(=O)(=O)N(C)C)CC1 ?
HepG2 viability: -17%; TDP1 cell CPT: inconclusive; TGFb inhibitor: -15%; TDP1 cell noCPT: inconclusive; IL-1B inflam inh: inconclusive

How did CCN=c1scc(-c2cccs2)n1/N=C/c1cc(OC)ccc1O do in these assays?
HepG2 viability: -43%; TDP1 cell CPT: inconclusive; TGFb inhibitor: 13µM*; TDP1 block: 9%; TDP1 cell noCPT: 21µM*; IL-1B inflam inh: -62*

Results for O=C(NCc1cccc(C(F)(F)F)c1)C1CCC(=O)N(C2CCCCCC2)C1 (stereo not drawn) ?
HepG2 viability: -26%; TDP1 cell CPT: -2%; TGFb inhibitor: -26%; TDP1 block: 2%; TDP1 cell noCPT: inconclusive; IL-1B inflam inh: inconclusive

How did CCOc1cc(-c2cc(-c3ccc(C)o3)nc(N)c2C#N)ccc1O do in these assays?
HepG2 viability: -57%; TDP1 cell CPT: 16µM*; TGFb inhibitor: 19%; TDP1 block: -2%; TDP1 cell noCPT: 16µM*; IL-1B inflam inh: -17

Results for COc1ccc(-c2noc(CCCC(=O)NC3CCCCC3)n2)cc1OC ?
HepG2 viability: 8%; TDP1 cell CPT: 2%; TGFb inhibitor: 6%; TDP1 cell noCPT: -22%; IL-1B inflam inh: 19

Results for Cc1ccc(C)c(S(=O)(=O)Nc2cc(SCC(=O)O)c(O)c3ccccc23)c1 ?
HepG2 viability: -99%; TDP1 cell CPT: 5.8µM*; TGFb inhibitor: -46%; TDP1 block: 5%; TDP1 cell noCPT: 6.5µM*; IL-1B inflam inh: -98*

What do the screens show for `COc1cccc(C(O)c2nc(-c3ccc(F)cc3OC)cs2)c1` (stereo not drawn)?
HepG2 viability: -19%; TDP1 cell CPT: -18%; TGFb inhibitor: -1%; TDP1 cell noCPT: inconclusive; IL-1B inflam inh: -22

What do the screens show for `COc1ccc(OC)c(CN2CCCC(c3nc(-c4ccncc4)ncc3-c3ccccc3C)C2)c1` (stereo not drawn)?
TDP1 cell CPT: -1%; TDP1 cell noCPT: -1%

What do the screens show for `COc1ccc(S(=O)(=O)N2CCOC23CCN(S(=O)(=O)c2c(C)cc(C)cc2C)CC3)cc1`?
HepG2 viability: -13%; TDP1 cell CPT: inconclusive; TGFb inhibitor: -14%; TDP1 block: -11%[0.505 µM]; TDP1 cell noCPT: 16µM*; IL-1B inflam inh: -9

How did O=C(N/N=C/c1cc(Br)c(O)c(Br)c1O)c1ccc2c(c1)OCCO2 do in these assays?
HepG2 viability: -4%; TDP1 cell CPT: 12µM*; TGFb inhibitor: -27%; TDP1 block: 4%; TDP1 cell noCPT: 8.2µM*; IL-1B inflam inh: 66

What do the screens show for `CCOc1ccc(-c2[nH]ncc2Oc2cccc(OC)c2)c(O)c1`?
HepG2 viability: -47%; TDP1 cell CPT: inconclusive; TGFb inhibitor: inconclusive; TDP1 block: 5%; TDP1 cell noCPT: inconclusive; IL-1B inflam inh: -5

Results for CCOC(=O)Nc1nc2ccc(Cn3cccc3)cc2[nH]1 ?
HepG2 viability: 8%; TDP1 cell CPT: 0.82µM*; TGFb inhibitor: -8%; TDP1 cell noCPT: 0.58µM*; IL-1B inflam inh: 29

What do the screens show for `CCCCOC(=O)CSC1=C(C#N)C(c2ccc3c(c2)OCO3)CC(=O)N1` (stereo not drawn)?
HepG2 viability: 2%; TDP1 cell CPT: -4%; TGFb inhibitor: 5%; TDP1 block: 12%; TDP1 cell noCPT: -15%; IL-1B inflam inh: -26

Results for CC(=O)NC(c1ccc(C)cc1)c1cc(Cl)c2cccnc2c1O (stereo not drawn) ?
HepG2 viability: -23%; TDP1 cell CPT: 5.2µM*; TGFb inhibitor: inconclusive; TDP1 cell noCPT: 4.1µM*; IL-1B inflam inh: 42

How did NC(=O)c1cnn(-c2ccc3ccccc3c2)c1N do in these assays?
HepG2 viability: -13%; TDP1 cell CPT: 24%; TGFb inhibitor: inconclusive; TDP1 block: -1%; TDP1 cell noCPT: inconclusive; IL-1B inflam inh: 21

How did COc1ccc(OCCSc2nnc(CCNC(=O)c3ccc(OC)cc3)n2C)cc1 do in these assays?
HepG2 viability: -19%; TDP1 cell CPT: inconclusive; TGFb inhibitor: -5%; TDP1 block: 6%; TDP1 cell noCPT: -26%; IL-1B inflam inh: -16

How did Cc1ccc(Cl)cc1N1CCN(C(c2cccnc2)c2nnnn2C2CCCCC2)CC1 (stereo not drawn) do in these assays?
HepG2 viability: -18%; TDP1 cell CPT: inconclusive; TGFb inhibitor: -8%; TDP1 block: 3%; TDP1 cell noCPT: inconclusive; IL-1B inflam inh: -53*

How did COc1ccc(C2C(C(N)=O)=C(C)Nc3nc(SCc4ccccc4Cl)nn32)cc1OC (stereo not drawn) do in these assays?
HepG2 viability: -13%; TDP1 cell CPT: -5%; TGFb inhibitor: 10%; TDP1 block: 3%; TDP1 cell noCPT: -14%

How did CC(C)CC(COCc1ccc(Cl)cc1)N1CCN(C(=O)c2ccc(Cl)cc2Cl)CCC1=O (stereo not drawn) do in these assays?
HepG2 viability: -23%; TDP1 cell CPT: 23µM*; TGFb inhibitor: inconclusive; TDP1 block: 8%; TDP1 cell noCPT: inconclusive; IL-1B inflam inh: 0

How did Cc1ccc(C(=O)N/N=C\c2ccc(-c3ccc(Cl)c(Cl)c3)o2)cn1 do in these assays?
HepG2 viability: -96%; TDP1 cell CPT: inconclusive; TGFb inhibitor: 11µM*; TDP1 block: -6%; TDP1 cell noCPT: inconclusive; IL-1B inflam inh: inconclusive
